A selection: hits, their analogues and other compounds. The true share with any hit is near 8%.
KB-V1 MDR tox = qHTS assay for MDR1-selective chemotherapeutics: Primary screen using the drug-selected MDR subline cells KB-V1; KB-V1 MDR cells viability, CellTiter-Glo, 72 h; Potency, µM (titrated, usually from 46.1 µM), actives largely listed as cytotoxic; 400,000 compounds, 3.4% hits; also: nearly all actives have a fitted effect of over 60% in size
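Drug-selected KB-V1 cells, grown in DMEM lacking phenol red with 10% FBS, receive compound titrations; after three days at 37 degrees C, surviving cell ATP is quantified by CellTiter-Glo luminescence and responses normalized and curve-fitted.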
HT1080 IDH1KD tx = qHTS for induction of synthetic lethality in tumor cells producing 2HG: qHTS for the HT-1080-IDH1KD cell line; HT-1080 IDH1 knockdown viability, ATP luminescence, 48 h; Potency, µM (top dose mostly 46.1 µM), actives largely listed as cytotoxic; 360,000 compounds, 2% hits
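Using the IDH1-knockdown HT-1080 line run in the same batch and compound series as the NT line, viability after 48 h at 37 °C was determined by CellTiter-Glo luminescence and expressed as % activity.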
HT1080-NT tox = qHTS for induction of synthetic lethality in tumor cells producing 2HG: qHTS for the HT-1080-NT fibrosarcoma cell line | HT-1080-NT fibrosarcoma viability, CellTiter-Glo ATP luminescence, 48 h | Potency, µM (series often up to 46.1 µM), actives largely listed as cytotoxic | 360,000 compounds, 1.6% hits;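 also: NT is the 2HG producing partner of a matched IDH1 knockdown line; nearly all actives have a fitted effect of over 55% in size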
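Luminescent CellTiter-Glo readout after 48 hours of compound exposure at 37 degrees C defined viability of HT-1080-NT cells. Activity was normalized to DMSO wells and cell-free media wells; concentration-response curves were fitted and assigned curve classes.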
KB-3-1 cytotox = qHTS assay for MDR1-selective chemotherapeutics: Primary screen using the parental adenocarcinoma cell KB-3-1 | KB-3-1 viability, CellTiter-Glo ATP luminescence, 72 h | Potency, µM (doses to about 46.1 µM), actives largely listed as cytotoxic | 400,000 compounds, 1.4% hits | AID 1347075, 2019; also: nearly all actives have a fitted effect of over 60% in size
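KB-3-1 cells, DMEM (no phenol red) + 10% FBS; compound by pin transfer, 72 h, 37 °C. Readout: CellTiter-Glo luminescence after 10 min. Data normalized, curve-fitted.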
MCF10A rerep = A quantitative high throughput screen for small molecules that induce DNA re-replication in MCF 10a normal breast cells. 350,000 compounds, 2.9% hits. AID 624296, 2012. MCF 10A DNA re-replication, Hoechst nuclear intensity, 48 h. Potency, µM (series often up to 46.1 µM), most hits filed as activators; also: nearly all actives have a fitted effect of over 50% in size
SW480 rerep = A quantitative high throughput screen for small molecules that induce DNA re-replication in SW480 colon adenocarcinoma cells. SW480 DNA re-replication, Hoechst DNA content imaging, 48 h. Potency, µM (highest dose often 46.1 µM), hits mostly activators. 340,000 compounds, 1.8% hits. AID 624297, 2012; also: nearly all actives have a fitted effect of over 55% in size
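Readout is total intensity of Hoechst-stained nuclei, excited at 405 nm and collected at 500-530 nm. Compound treatment lasted 48 hr at 37 C in 5% CO2 before staining.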
Large screens that a line does not name were inactive. Calls follow the shape of the dose curve; as a rule, active = well fitted curve in the direction sought with a large enough effect; inconclusive = small, poorly fitted or top-dose-only effect, or another doubt; inactive = no such curve, though single readings can be large; an effect the other way counts as inactive or inconclusive.

CCN(CC)S(=O)(=O)c1cc(C(=O)Nc2ccc(Cl)cn2)ccc1C	KB-V1 MDR tox 9.2µM
COc1ccc(-c2cc(C(=O)O)c3ccccc3n2)c(OC)c1	none
COc1ccccc1C=NN=C(NN=Cc1ccccc1OC)NN=Cc1ccccc1OC	KB-V1 MDR tox 21µM, HT1080 IDH1KD tx inconclusive, HT1080-NT tox inconclusive, KB-3-1 cytotox inconclusive, SW480 rerep inconclusive
Cc1ccsc1C1Nc2ccc3ncccc3c2C2=C1C(=O)CC(C)(C)C2 (stereo not drawn)	HT1080 IDH1KD tx inconclusive, HT1080-NT tox 10µM, MCF10A rerep inconclusive, SW480 rerep inconclusive
COc1ccc2cc(CN(CC3CCCO3)C(=S)Nc3ccccc3)c(=O)[nH]c2c1 (stereo not drawn)	KB-V1 MDR tox 20.6µM, HT1080 IDH1KD tx 14.6µM, HT1080-NT tox 25.9µM, KB-3-1 cytotox 5.8µM, MCF10A rerep 13µM, SW480 rerep 16.4µM
O=C(CCCCCNC(=O)c1ccccc1)N/N=C/c1ccccc1O	KB-V1 MDR tox inconclusive, MCF10A rerep inconclusive, SW480 rerep 5.8µM
COC(=O)C1=C(C)N(C)C(C)=C(C(=O)OC)C1c1ccccn1	none
CC(=O)/C(=N\Nc1ccc(Cl)cc1)Sc1nnc(-c2ccccc2)n1-c1ccccc1	KB-V1 MDR tox inconclusive, HT1080-NT tox inconclusive, MCF10A rerep inconclusive
O=C(Nc1c(C(=O)N2CCN(c3ccccc3)CC2)oc2ccccc12)c1ccccc1F	KB-V1 MDR tox inconclusive (no result: HT1080 IDH1KD tx, HT1080-NT tox, MCF10A rerep, SW480 rerep)
CC1=NN(C(N)=S)C(=O)C1N=Nc1c(C)cc(C)cc1C (stereo not drawn)	KB-V1 MDR tox inconclusive, KB-3-1 cytotox 4.6µM, MCF10A rerep inconclusive
O=S(=O)(NCC1CCCO1)c1ccc(S(=O)(=O)N(Cc2ccccc2F)C2CCCCC2)cc1 (stereo not drawn)	KB-V1 MDR tox inconclusive, HT1080-NT tox inconclusive, MCF10A rerep inconclusive
CCOC(OCC)c1cn(Cc2ccc(C(=O)c3ccccc3)cc2)nn1	KB-V1 MDR tox inconclusive, HT1080 IDH1KD tx inconclusive, HT1080-NT tox inconclusive, KB-3-1 cytotox 18µM, MCF10A rerep inconclusive
COc1ccc(-c2cnc(C)o2)cc1S(=O)(=O)Nc1ccc(C)c(F)c1	KB-V1 MDR tox 5.8µM, KB-3-1 cytotox 5.8µM (no result: HT1080 IDH1KD tx, HT1080-NT tox, MCF10A rerep, SW480 rerep)
O=c1c2c(nc3c(-c4ccccc4)c[nH]n13)CCC2	KB-V1 MDR tox inconclusive, HT1080 IDH1KD tx inconclusive, HT1080-NT tox 11µM, KB-3-1 cytotox inconclusive
CC(=O)N1CC(C)Sc2ccc(S(=O)(=O)NCc3ccc(Cl)cc3)cc21 (stereo not drawn)	KB-3-1 cytotox 23.1µM, SW480 rerep inconclusive
CCn1nc(C(=O)NNC(=O)c2ccc(OC(F)F)cc2)c2ccccc2c1=O	KB-V1 MDR tox 16µM, KB-3-1 cytotox inconclusive
CN1CCC(N(C)S(=O)(=O)c2ccc(NC(=O)c3ccc(S(=O)(=O)N(C)C)cc3)cc2)CC1	none
O=C(Nc1ccc2c(c1)OCO2)C1Cc2c(-c3ccc(Cl)cc3)ccnc2O1 (stereo not drawn)	HT1080 IDH1KD tx inconclusive, HT1080-NT tox 23.1µM (no result: MCF10A rerep, SW480 rerep)
CCCCNC(=O)c1sc(=S)n2c1[nH]c(=O)c1ccc(C(=O)NCCc3ccc(OC)c(OC)c3)cc12	none
CCn1c(SCC(=O)Nc2nc(C)c(C)s2)nnc1-c1cccnc1	none
NC(CCc1ccccc1)c1csc(Nc2ccc(C(=O)c3ccccc3)cc2)n1 (stereo not drawn)	HT1080 IDH1KD tx inconclusive, HT1080-NT tox inconclusive, KB-3-1 cytotox inconclusive (no result: MCF10A rerep, SW480 rerep)
CCSc1nnc(NC(=O)c2nc(-c3ccccc3)n(-c3ccccc3)n2)s1	KB-V1 MDR tox inconclusive, HT1080-NT tox inconclusive, MCF10A rerep 10.3µM
CCOC(=O)c1c(C)[nH]c(C(=O)OC(C)C(=O)NCc2ccccc2)c1C (stereo not drawn)	KB-V1 MDR tox inconclusive

Screens from PubChem.
